The record followed here is PubChem BioAssay (NCATS).

Records with an inconclusive call do not appear. Active and inactive are the calls of the source. Unless noted, calls come from the whole dose curve; as a rule, active = well fitted curve in the direction sought with a large enough effect in the repeat runs; inconclusive = weak or mixed curves; inactive = no such curve, though single readings can be large; an effect the other way counts as inactive or inconclusive.

The target in assay [1] is Cytochrome P450 2C9 (Homo sapiens) (UniProt P11712). The assay can be described thus: Cytochrome P450 family 2 subfamily C member 9 (CYP2C9) small molecule antagonists: luciferase biochemical (cell-free) qHTS assay (AID 1645842). Note: nearly all actives have a fitted effect of over 55% in size. Note: potency is the fitted concentration of half-maximal effect. To be noted: P450-Glo CYP2C9 enzyme assay, luciferin luminescence; series mostly up to 57.4 µM. An outline of the steps: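 P450-Glo CYP2C9 system: proluciferin substrate with enzyme in mix containing 0.4% BSA, 10 min at room temperature, then NADPH regeneration solution added and incubated 1 h at 37C. Detection reagent stopped reaction; luminescence read after 20 min as RLU.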
Chain of Cytochrome P450 2C9 (Homo sapiens) (P11712 whole entry, looked up): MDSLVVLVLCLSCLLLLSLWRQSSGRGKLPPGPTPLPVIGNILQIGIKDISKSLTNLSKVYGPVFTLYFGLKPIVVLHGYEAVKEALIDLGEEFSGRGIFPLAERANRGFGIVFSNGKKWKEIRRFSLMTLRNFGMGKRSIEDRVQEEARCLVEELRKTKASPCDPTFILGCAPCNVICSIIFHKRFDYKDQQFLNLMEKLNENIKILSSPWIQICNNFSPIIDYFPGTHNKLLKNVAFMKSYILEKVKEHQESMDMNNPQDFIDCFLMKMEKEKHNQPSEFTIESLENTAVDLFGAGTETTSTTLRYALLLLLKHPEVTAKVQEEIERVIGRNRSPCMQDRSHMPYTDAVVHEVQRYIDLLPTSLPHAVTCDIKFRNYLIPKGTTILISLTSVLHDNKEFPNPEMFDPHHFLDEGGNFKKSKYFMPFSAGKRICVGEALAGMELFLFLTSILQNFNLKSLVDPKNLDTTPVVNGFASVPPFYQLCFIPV

Assay [2] in a line: Cytotoxicity counterscreen for inhibitors of SARS-CoV-2 cell entry (AID 1645845; calls by dose curve; note: nearly all actives have a fitted effect of over 50% in size). To be noted: cell viability (SARS-CoV-2 entry assay cells); series mostly up to 57.1 µM. An outline of the steps: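 Counterscreen run in the same HEK293-ACE2 line as the pseudotyped-particle entry assay, without particles. Viability after 48 h at 37 C was read as ATP luminescence, scaled between cell-containing and cell-free wells.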
Background: The purpose of a counterscreen is to sort out artefacts and off-target activity.

For assay [3], the target named is Cytochrome P450 3A4 (Homo sapiens) (UniProt P08684). In words: Cytochrome P450 family 3 subfamily A member 4 (CYP3A4) small molecule antagonists: luciferase qHTS assay (AID 1645841). Note: nearly all actives have a fitted effect of over 45% in size. The note with it: P450-Glo CYP3A4 enzyme assay, luciferin luminescence; series mostly up to 57.4 µM. An outline of the steps: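 P450-Glo CYP3A4 enzyme with proluciferin substrate preincubated 10 min with compound at room temperature, then NADPH regeneration 1 h. Luciferin detection reagent added for 20 min; luminescence recorded. Ketoconazole positive control.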
Chain of Cytochrome P450 3A4 (Homo sapiens) (P08684 whole entry, looked up): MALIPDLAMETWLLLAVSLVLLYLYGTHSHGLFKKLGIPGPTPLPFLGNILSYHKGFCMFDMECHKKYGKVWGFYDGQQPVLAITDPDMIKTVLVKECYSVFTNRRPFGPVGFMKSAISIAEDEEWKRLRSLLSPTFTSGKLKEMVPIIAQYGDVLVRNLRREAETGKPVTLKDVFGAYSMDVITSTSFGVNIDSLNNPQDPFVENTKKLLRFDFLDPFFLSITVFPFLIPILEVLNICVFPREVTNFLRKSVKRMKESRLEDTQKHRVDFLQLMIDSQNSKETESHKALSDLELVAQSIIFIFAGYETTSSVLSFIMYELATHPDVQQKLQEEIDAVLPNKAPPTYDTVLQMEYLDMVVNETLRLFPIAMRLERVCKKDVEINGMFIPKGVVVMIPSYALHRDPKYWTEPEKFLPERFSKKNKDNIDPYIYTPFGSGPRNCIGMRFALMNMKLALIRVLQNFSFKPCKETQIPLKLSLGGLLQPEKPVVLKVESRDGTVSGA
(In qHTS, concentration-response curves come from the screen itself.)

Assay [4] is described as follows: Primary qHTS for inhibitors of nuclear receptor binding SET domain protein 2 (NSD2) in an isogenic RCH-ACV NSD2 p.E1099K mutant (9B) (AID 1645876; active = well fitted curve in the direction sought with a large enough effect; an effect the other way counts as inactive or inconclusive; note: nearly all actives have a fitted effect of over 70% in size; note: potency is the fitted concentration of half-maximal effect). To be noted: RCH-ACV NSD2 E1099K (9B) viability, CellTiter-Glo, 72 h; series mostly up to 44.9 µM.
The nature of assay [5]: Primary qHTS to identify inhibitors of SARS-CoV-2 cell entry (AID 1645846; calls by dose curve; note: nearly all actives have a fitted effect of over 45% in size). To be noted: SARS-CoV-2 pseudovirus cell entry assay, luminescence; activity change, negative = inhibition: at 57.1 µM (top of the series) unless noted; series mostly up to 57.1 µM. A digest of the protocol:
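Data are normalized to wells receiving SARS-CoV-2-S pseudoparticles and those given bald particles. Entry signal was luciferase luminescence in stable hACE2 Expi293F cells, 48 hr post-infection, after 1 hr compound pretreatment.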

Assay [6] in a line: Confirmatory qHTS to identify inhibitors of SARS-CoV-2 cell entry (AID 1645844; calls by dose curve; note: potency is the fitted concentration of half-maximal effect; nearly all actives have a fitted effect of over 45% in size). The note with it: SARS-CoV-2 pseudotyped particle cell entry, luciferase; series mostly up to 57.2 µM. An outline of the steps:
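HEK293-ACE2, overnight seeding; cpd 1 h, 37C/5% CO2; + SARS-CoV-2-S MLV PP (Wuhan-Hu-1, ΔC19); 48 h; Bright-Glo luminescence. Data normalised to S PP and bald PP wells.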

Assay [7] can be described thus: Primary qHTS for inhibitors of nuclear receptor binding SET domain protein 2 (NSD2) in an RCH-ACV wild type WT cells (2C) (AID 1645877; active = well fitted curve in the direction sought with a large enough effect; an effect the other way counts as inactive or inconclusive; note: potency is the fitted concentration of half-maximal effect; nearly all actives have a fitted effect of over 70% in size). To be noted: RCH-ACV (leukaemia line) NSD2 WT (2C) viability, CellTiter-Glo, 72 h; series mostly up to 44.9 µM.

Take `O=C(NC(=O)c1c(F)cccc1F)Nc1cc(Cl)c(OC(F)(F)C(F)C(F)(F)F)cc1Cl` (stereo unspecified): the Potency in assay [1] was 19.5 µM (active). The Potency entry in assay [2] was “inactive”.

As to `CNC(C)Cc1ccc2c(c1)OCO2` (stereo unspecified), the Potency entry in assay [1] is “inactive”.

Turning to `Cc1nc2ccccc2c(=O)n1-c1ccccc1Cl`, the Potency in assay [1] was 27.7 µM (active).

Take `CC(=O)OC1(c2ccccc2)CCN(CCc2ccccc2)CC1`: the Potency entry in assay [3] and in assay [4] was “inactive” each time.

As to `CC1COC2(c3ccccc3Cl)c3cc(Cl)ccc3NC(=O)CN12` (stereo unspecified), the Potency in assay [1] is 24.5 µM (active). Besides, the Potency entry in assay [2] and in assay [5] was “inactive” throughout.

Regarding `CN(C)C(=S)SSC(=S)N(C)C`, the Potency in assay [1] was 3.47 µM (active).

In the case of `CC#C[C@]1(O)CC[C@H]2[C@@H]3C[C@H](C)C4=CC(=O)CC[C@]4(C)[C@H]3CC[C@@]21C`, the Potency in assay [1] was 17.4 µM (active); in assay [6] it was 27.1 µM (active); in assay [4], 23.7 µM (active); in assay [7], 15 µM (active). In assay [2], the Potency entry is “inactive”.

Consider `CNC(C)Cc1ccccc1OC` (stereo unspecified), for which the Potency entry in assay [1], in assay [2] and in assay [5] was “inactive” each time.

Consider `NC(=O)OCCCc1ccccc1`, for which the Potency entry in assay [3], in assay [1], in assay [2], in assay [5] and in assay [4] was “inactive” in each case.

For `c1cc2c(c(N3CCNCC3)c1)OCCO2`, in assay [1], the Potency entry is “inactive”.

On to `CC(C)=C[C@@H]1[C@@H](C(=O)OCc2coc(Cc3ccccc3)c2)C1(C)C`, for which, in assay [1], the Potency was 7.76 µM (active).

`COc1ccc2[nH]cc(CCN(C(C)C)C(C)C)c2c1`: in assay [1], the Potency result is “inactive”.

Turning to `CN1C2CCC(C)(C)C1CC(OC(=O)C(O)(c1cccs1)c1cccs1)C2` (stereo unspecified), the Potency result in assay [1] and in assay [2] was “inactive” each time.

`CNC(=O)Oc1cccc2ccccc12`: the Potency entry in assay [1], in assay [2] and in assay [5] was “inactive” in each case.

As for `CCCN(CCC)CCc1c[nH]c2ccccc12`, the Potency result in assay [3] and in assay [1] was “inactive” each time.

On to `C[C@H]1CNCCc2ccc(Cl)cc21`, for which the Potency result in assay [3], in assay [1] and in assay [4] was “inactive” in each case.
